# High-throughput results from PubChem.
# Sampled rows, rich in hits. Any-hit rate of the full collection: about 10%.
# BAZ2B inh = blocks human BAZ2B; Q9UIF8; AlphaScreen BAZ2B-H3K14Ac peptide displacement; Potency, µM (top dose mostly 114 µM), inactives show at the highest dose activity change, negative = inhibition, most hits filed as inhibitors; hit rate 4.4% among 360,000; further: on the % scale 0 is the no-effect control and ±100 the full control effect; nearly all actives have a fitted effect of over 60% in size
#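 Inhibition is scored as reduced AlphaScreen emission. The BAZ2B/b-H3(5-23)K14Ac complex (50 nM each) in PBS pH 7.4, 0.01% Tween-20 meets compound (up to 110 uM) for 30 min at RT before bead addition.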
# JMJD2A Tudor inh = inhibitors of human JMJD2A Tudor domain | O75164 | AlphaScreen JMJD2A-Tudor / H3K4me3 peptide binding | Potency, µM (doses to about 114 µM), without a hit: at the highest dose activity change, negative = inhibition, usual class: inhibitors | hit rate 4.4% among 390,000 | AID 504339; further: on the % scale 0 is the no-effect control and ±100 the full control effect; nearly all actives have a fitted effect of over 50% in size
# Target sequence (O75164 whole entry, looked up, the tested form may be a part): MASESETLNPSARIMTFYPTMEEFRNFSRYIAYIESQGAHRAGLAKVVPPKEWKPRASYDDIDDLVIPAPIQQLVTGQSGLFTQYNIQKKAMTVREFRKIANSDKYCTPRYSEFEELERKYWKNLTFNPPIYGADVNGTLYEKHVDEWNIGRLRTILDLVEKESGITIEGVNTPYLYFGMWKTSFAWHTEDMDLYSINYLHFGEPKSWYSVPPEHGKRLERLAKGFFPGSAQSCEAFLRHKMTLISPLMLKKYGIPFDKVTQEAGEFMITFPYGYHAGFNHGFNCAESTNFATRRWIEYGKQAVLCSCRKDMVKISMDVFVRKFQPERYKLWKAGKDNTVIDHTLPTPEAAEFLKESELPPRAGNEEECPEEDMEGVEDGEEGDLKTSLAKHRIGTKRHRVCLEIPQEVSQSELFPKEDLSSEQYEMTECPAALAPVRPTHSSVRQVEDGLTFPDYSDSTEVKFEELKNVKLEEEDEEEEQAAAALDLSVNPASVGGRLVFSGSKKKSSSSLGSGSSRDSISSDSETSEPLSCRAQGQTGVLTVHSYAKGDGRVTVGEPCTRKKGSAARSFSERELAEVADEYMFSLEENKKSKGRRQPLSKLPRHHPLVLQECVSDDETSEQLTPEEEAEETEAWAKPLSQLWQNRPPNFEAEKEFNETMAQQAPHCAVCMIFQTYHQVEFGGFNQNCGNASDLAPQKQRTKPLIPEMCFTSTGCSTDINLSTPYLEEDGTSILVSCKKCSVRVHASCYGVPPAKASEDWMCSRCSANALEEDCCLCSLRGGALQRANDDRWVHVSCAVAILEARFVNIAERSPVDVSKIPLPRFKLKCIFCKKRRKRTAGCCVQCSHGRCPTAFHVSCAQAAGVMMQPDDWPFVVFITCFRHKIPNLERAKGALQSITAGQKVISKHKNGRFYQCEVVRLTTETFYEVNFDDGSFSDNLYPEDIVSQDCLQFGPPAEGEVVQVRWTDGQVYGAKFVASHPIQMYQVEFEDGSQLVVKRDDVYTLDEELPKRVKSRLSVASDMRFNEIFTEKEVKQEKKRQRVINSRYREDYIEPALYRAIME
# HP1b chromo inh = inhibitors of HP1-beta chromodomain binding to methylated histone tails. hit rate 0.56% among 390,000. Potency, µM (highest dose often 114 µM), inactives show at the highest dose activity change, negative = inhibition, most hits filed as inhibitors. AlphaScreen HP1-beta / biotin-H3K9me3 peptide binding. P83916; further: nearly all actives have a fitted effect of over 70% in size
#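 HP1-beta protein (50 nM final) preincubated 30 min at room temperature with biotinylated H3(1-18)K9me3 peptide (50 nM) in PBS pH 7.4, 0.01% Tween-20, then compound added for 30 min. AlphaScreen streptavidin donor/nickel chelate acceptor beads (10 ug/mL final), 30 min dark, luminescence read.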
# GLS inh = blocks human kidney-isoform glutaminase activity; GLS enzymatic activity, qHTS titration; Potency, µM (highest dose often 45.5 µM), for inactives: at the top dose activity change, negative = inhibition, hits mostly inhibitors; hit rate 0.21% among 410,000; AID 624170; further: on the % scale 0 is the no-effect control and ±100 the full control effect
#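 hKGA in 45 mM KH2PO4 pH 8.2, 0.02% Tween-20 with pin-transferred compounds; 1 mM L-glutamine (stock) plus glutamate oxidase/HRP/Amplex Red coupling added. Fluorescence read initially and after 30 min at RT.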
# G9a inh = G9a (human) methyltransferase inhibition; G9a H3K9 monomethylation, AlphaScreen, 2 h; Q96KQ7; Potency, µM (highest dose often 102 µM), for the others: at the highest dose activity, negative = inhibition, hits mostly inhibitors; hit rate 8.8% among 350,000; AID 504332; further: on the % scale 0 is the no-effect control and ±100 the full control effect; nearly all actives have a fitted effect of over 75% in size
#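 Using a bead-based AlphaScreen, monomethylated H3K9 product from 2 h room-temperature reactions (G9a 20 nM, peptide 500 nM, SAM 20 uM) was detected with 0.5 ug/mL rabbit anti-H3K9me1 antibody.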
# * marks the source's active call; other numbers are inactive results; u = inconclusive; x = no result given; [ ] = remark or other dose. The call rests on the fitted dose curve; in most records, active means well fitted curve in the direction sought with a large enough effect; inconclusive means small, poorly fitted or top-dose-only effect, or another doubt; inactive means no such curve, though single readings can be large; an effect the other way counts as inactive or inconclusive. Potency means the concentration at half of the fitted maximal effect.
SMILES,BAZ2B inh,JMJD2A Tudor inh,HP1b chromo inh,GLS inh,G9a inh
Cc1cccc(NC(=O)CSc2nc(-c3cccs3)nc3cc(=O)[nH]n23)c1,79µM*,u,u,u,-38%[59 µM]
COCCCNC(=S)NNC(=S)NCCCOC,-17%,13µM*,-25%,-16%,8.9µM*
C/C(=N\NS(=O)(=O)c1ccc(C)c([N+](=O)[O-])c1)c1cccs1,x,-18%,17%,0%,32µM*
Cc1ccc(C)c(-c2cc(C(=O)NNC(=S)NCC(C)C)c3ccccc3n2)c1,-4%,-20%,-9%,55%,10µM*
CN(C)S(=O)(=O)c1cccc(CSCc2cccc(S(=O)(=O)N(C)C)c2)c1,5%,1%,24%,4%,18%
O=C(CSc1nnnn1-c1ccccc1)CSc1nnnn1-c1ccccc1,0%,-12%,10%,41%,-32%[12.7 µM]
COc1ccc([N+](=O)[O-])cc1NS(=O)(=O)c1cccc(C(=O)O)c1,-16%,32µM*,21%,5%,-49%
COc1cccc(N2CCN(C(=O)c3nc(-c4ccc(Cl)cc4)n4c3CCCCC4)CC2)c1,28µM*,40µM*,u,13%,18µM*
C#CCOCCOCCOCCNc1nc(N2CCN(C(=O)[C@H]([C@@H](C)CC)n3cc([C@@H](N)Cc4ccc(O)cc4)nn3)CC2)nc(N2CCN(C(=O)[C@H]([C@@H](C)CC)n3cc([C@@H](N)Cc4ccc(O)cc4)nn3)CC2)n1,50µM*,u,35%,13%,-1%[12.7 µM]
COC(=O)c1cccc(S(=O)(=O)N(Cc2ccco2)Cc2cc3cc(OC)c(OC)cc3[nH]c2=O)c1,4%,-10%,23%,-8%,0%[59 µM]
CCN1/C(=C/C=C/C=C/c2sc3ccccc3[n+]2CC)Sc2ccccc21,11µM*,x,x,u,28µM*
O=C(Nc1cccc(S(=O)(=O)NC2=NCCC2)c1)c1c(F)cccc1Cl,1%,-6%,6%,4%,-29%
CCOc1ccccc1C(=O)N/N=C/c1c[nH]c2ccccc12,x,3%,37%,2%,-15%
Cc1cc(N(C)C(=O)c2ccc3c(c2)S(=O)(=O)c2cc(Cl)ccc2C3=O)c(C(F)(F)F)o1,x,-7%,34%,-1%,x
Cc1nn(C)c(C)c1S(=O)(=O)Nc1ccc2c(c1)OCO2,u,-27%,18%,32%,50µM*
Cc1ccc(-c2nnc(Nc3ccc4c(c3)OCO4)c3ccccc23)cc1S(N)(=O)=O,-38%,-30%,3%,u,-1%[59 µM]
CCOc1cc(/C=C2/C(=O)N(c3ccccc3)N=C2C)ccc1OC(=O)c1ccco1,45µM*,56µM*,-21%,-24%,u
O=C(CN1CCCCCCC1)N/N=C/c1ccc([N+](=O)[O-])o1,50µM*,18µM*,u,4%,32µM*
COc1cc(C(=O)Oc2cccc(C=O)c2)cc(OC)c1OC,6%,-9%,27%,-6%,-2%[12.7 µM]
O=C(CN1CCc2ccccc21)NCc1ccc2c(c1)OCO2,-31%,-32%,12%,-10%,22%[59 µM]
COc1ccccc1N(Cc1cc(=O)[nH]c2ccccc12)C(C)=O,0%,-12%,0%,1%,u
O=C1OCC(CO)(CO)N=C1NNc1ccccc1[N+](=O)[O-],-37%,-6%,-10%,6%,u
CC1CCN(CC(O)CN2c3ccccc3Sc3ccccc32)CC1 (stereo unspecified),u,u,-8%,22%,u
O=[N+]([O-])c1ccc(-c2nc(-c3cccs3)c(-c3cccs3)[nH]2)cc1,-4%,20µM*,u,-18%,x
COc1ccccc1N1CCN(Cc2cc3c(cc2O)OCO3)CC1,u,u,-16%,41%,10µM*
SMILES,BAZ2B inh,JMJD2A Tudor inh,HP1b chromo inh,GLS inh,G9a inh
COc1ccc(/C=C/C(=O)Nc2ccc(-n3nncc3-c3ccc(OC)c(OC)c3)cc2)cc1OC,-3%,-11%,22%,7%,50µM*
Cc1cccc(C(=O)N2CCc3cc(CNC(=O)c4ccc(Br)o4)ccc32)c1,-24%,-29%,4%,8%,-32%[59 µM]
CC(C)(C)NC(=O)C[C@H]1C[C@H](C(=O)N2CCCCC2)[C@@]2(C)c3[nH]c4cc(-c5ccco5)ccc4c3CCN2C1=O,x,50µM*,-23%,9%,x
CCCCOc1ccc(/C(O)=C2/C(=O)C(=O)N(CCN(C)C)C2c2ccc(O)c(OC)c2)cc1 (stereo unspecified),4%,-28%,27%,4%,u
O=C1C(=O)N(CCN2CCOCC2)C(c2ccccc2F)/C1=C(\O)c1ccc(S(=O)(=O)N2CCOCC2)cc1 (stereo unspecified),-23%,-15%,10%,-4%,50µM*
COc1cc(C2C(C(=O)c3ccc(C)o3)=C(O)C(=O)N2c2cc(C)on2)ccc1OCc1ccccc1 (stereo unspecified),-1%,4%,23%,1%,45µM*
COc1cc(CNC(C)(C)CO)ccc1OCC(=O)NC(C)(C)C,3%,-2%[57.1 µM],40%,3%,-2%[59 µM]
O=C(Nc1ccc([N+](=O)[O-])cc1)N1CCCCCC1,-8%,-11%,46%,-12%,-27%
Oc1c(C(Nc2nc3ccccc3s2)c2ccco2)ccc2cccnc12 (stereo unspecified),50µM*,u,-4%,-2%,25µM*
CCCOc1ccc(/C=c2\sc3nc(-c4ccco4)nn3c2=O)cc1OCC,-15%,u,-14%,1%,u
CCSc1nnc(Cn2c(=O)sc3ccccc32)n1-c1ccc(OC)cc1,-1%,-25%,20%,1%,11%[59 µM]
CCN(CC)c1ccc(C2C(C(=O)OCCOC(C)C)=C(C)NC3=C2C(=O)CCC3)cc1 (stereo unspecified),50µM*,u,-7%,13%,10µM*
CC(=O)Nc1sc2c(c1C(N)=O)CCC2,7%,-18%,34%,21%,1%[59 µM]
CC(=O)COc1ccc2c(c1C)O/C(=C\c1ccco1)C2=O,-34%,-28%,11%,-22%,28µM*
O=C(COc1ccc2ccc(=O)oc2c1)N1CCN(C(=O)C2COc3ccccc3O2)CC1 (stereo unspecified),-17%,-20%,22%,3%,x
O=C(NCc1ccc2c(c1)OCO2)c1ccc(CSCc2ccc(Cl)cc2)o1,-32%,-26%,11%,2%,-50%
Cc1cc(=O)[nH]c(N/N=C/c2ccccc2Cl)n1,-2%,79µM*,15%,0%,40µM*
N#Cc1c2c(c(Nc3ccc(F)cc3)n3c1nc1ccccc13)CCCC2,x,1%,32%,-4%,x
COc1ccc(NC(=O)CN(C)S(=O)(=O)c2ccc(Cl)cc2)c([N+](=O)[O-])c1,7%,-15%,4%,-15%,x
CC(=O)Nc1cc(C(=O)O)ccc1S(=O)(=O)c1ccc(C)cc1,2%,-20%,20%,-5%,50µM*
Cc1cccc(CN2C(=O)c3ccccc3S(=O)(=O)c3ccc(C(=O)NCCC4=CCCCC4)cc32)c1,-14%,-14%,18%,3%,6%[59 µM]
Cn1c(-c2ccccc2)cnc1SCC(=O)N1CCCc2ccccc21,45µM*,u,u,11%,u
O=C1N/C(=N/Nc2ccccc2)S/C1=C\c1ccccc1,40µM*,45µM*,u,13%,7.9µM*
CCc1nc(C)ccc1OCC(=O)O,-2%,-6%,17%,-3%,-29%[12.7 µM]
O=C(NC(=S)N1CCN(Cc2ccc3c(c2)OCO3)CC1)c1cccc(Br)c1,25µM*,u,-10%,1%,9%[59 µM]
